Only a selection was taken, and hits are over-represented in it overall.
VDR inh – inhibitors of human vitamin D receptor; 400,000 tested, 0.93% active; P11473; Potency, µM, for the others: max response, negative = inhibition, actives largely listed as inhibitors; AID 504847; VDR-SRC2-3 peptide fluorescence polarization, 2 h; further: on the % scale 0 is the no-effect control and ±100 the full control effect
Target sequence (P11473 whole entry, looked up): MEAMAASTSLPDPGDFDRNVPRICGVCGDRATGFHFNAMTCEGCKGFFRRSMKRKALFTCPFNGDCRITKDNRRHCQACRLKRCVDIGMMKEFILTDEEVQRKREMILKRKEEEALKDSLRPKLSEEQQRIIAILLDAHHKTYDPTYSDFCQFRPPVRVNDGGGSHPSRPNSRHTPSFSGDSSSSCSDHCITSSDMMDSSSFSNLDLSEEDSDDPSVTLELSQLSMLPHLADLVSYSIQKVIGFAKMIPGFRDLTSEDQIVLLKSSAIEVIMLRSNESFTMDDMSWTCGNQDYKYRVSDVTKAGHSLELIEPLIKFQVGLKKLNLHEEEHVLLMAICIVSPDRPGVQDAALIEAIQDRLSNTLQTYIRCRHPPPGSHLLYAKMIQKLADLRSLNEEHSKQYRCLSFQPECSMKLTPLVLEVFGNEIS
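After 23 nl compound addition and a short centrifugation, plates sat for 2 hours at ambient temperature; polarization of fluorescence then indicated loss of VDR binding to peptide SRC2-3.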
12-LOX inh – blocks human arachidonate 12S-lipoxygenase. purified 12hLO, xylenol orange hydroperoxide absorbance. AID 1671190. 580,000 tested, 1.1% active. Potency, µM (doses to about 108 µM), for the others: at the top dose activity change, negative = inhibition, most hits filed as inhibitors; further: on the % scale 0 is the no-effect control and ±100 the full control effect
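Hydroperoxide product was detected by ferrous iron/xylenol orange as the 573 to 405 nm absorbance ratio. Arachidonic acid at 40 uM (final) was turned over for 30 min at room temperature by 150 nM human 12hLO, pH 7.0 Hepes buffer, after 15 min compound preincubation.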
GRP78 ERSR act – inducers of ER stress response in human glioma cells; U87-MG GRP78 promoter luciferase reporter, 16 h; Potency, µM, without a hit: top-dose activation, usual class: activators; 420,000 tested, 0.02% active; further: series mostly up to about 76 µM; % of control where 0% means no effect; nearly all actives have a fitted effect of over 35% in size
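Stably transfected U87-MG human glioma cells carrying a GRP78-based luminescent sensor were seeded at 1000 cells/well, pin-dosed with compounds and incubated 16 h. Luciferase reagent was then added, and end-point luminescence was read after 10 min at room temperature.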
G9a inh – inhibitors of human histone lysine methyltransferase G9a. G9a H3K9 monomethylation, AlphaScreen, 2 h. Q96KQ7. 350,000 tested, 8.8% active. AID 504332. Potency, µM (doses to about 102 µM), for the others: at the top dose activity, negative = inhibition, actives largely listed as inhibitors; further: on the % scale 0 is the no-effect control and ±100 the full control effect; nearly all actives have a fitted effect of over 75% in size
Target sequence (Q96KQ7 913-1193 limits assumed): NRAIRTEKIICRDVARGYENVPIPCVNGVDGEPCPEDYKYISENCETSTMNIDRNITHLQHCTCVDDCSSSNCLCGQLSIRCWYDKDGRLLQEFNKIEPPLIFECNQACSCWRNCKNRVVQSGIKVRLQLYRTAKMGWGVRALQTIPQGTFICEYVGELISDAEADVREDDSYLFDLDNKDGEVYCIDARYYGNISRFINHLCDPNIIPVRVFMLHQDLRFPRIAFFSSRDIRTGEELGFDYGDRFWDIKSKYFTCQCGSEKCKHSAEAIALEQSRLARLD
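Using a bead-based AlphaScreen, monomethylated H3K9 product from 2 h room-temperature reactions (G9a 20 nM, peptide 500 nM, SAM 20 uM) was detected with 0.5 ug/mL rabbit anti-H3K9me1 antibody.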
Sfp PPTase inh – blocks B. subtilis Sfp PPTase activity | Potency, µM, for the others: largest response in the series, negative = inhibition, actives largely listed as inhibitors | 310,000 tested, 3.5% active | AID 1490 | Biochemical Sfp PPTase activity, qHTS;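 further: the enzyme is Sfp with the accession as filed and its product quenches rhodamine fluorescence; 0% = enzyme reaction without inhibitor and -100% = no enzyme wells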
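Buffer: 50 mM Hepes-Na pH 7.6, 10 mM MgCl2, 0.01% Nonidet P-40, 0.01% BSA. Enzyme 15 nM, pre-exposed to compound 15 min; substrates then added and fluorescence change tracked over 30 min.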
Numbers without * were called inactive; ? = inconclusive; . = no result given; ! = not confirmed by another sample; [ ] = another dose, or the depositor's remark. The call rests on the fitted dose curve; in most records, active means well fitted curve in the direction sought with a large enough effect; inconclusive means small, poorly fitted or top-dose-only effect, or another doubt; inactive means no such curve, though single readings can be large; an effect the other way counts as inactive or inconclusive. Potency means the concentration at half of the fitted maximal effect.

SMILES	VDR inh	12-LOX inh	GRP78 ERSR act	G9a inh	Sfp PPTase inh
COC(=O)c1cc(NC(=O)N2CCc3[nH]cnc3C2c2ccc(Cl)cc2)ccc1Cl (stereo not drawn)	.	41%	.	.	.
O=C(Cc1ccccc1Cl)NC1CCC(c2ccccc2)CC1 (stereo not drawn)	.	12%	.	.	.
Cc1ccccc1NC(=O)CCCCC(=O)Nc1ccccc1C	21%	-26%	-2%	8%	-6%
Cc1ccc(NC(=O)CSc2nnc(-c3ccco3)o2)c(C)c1	0%	2%	-3%	2%	6%
COc1cc(OC)c(NC2=NS(=O)(=O)C(c3ccc(C)c(C)c3)=C2C)cc1Cl	.	-11%	.	.	.
Cc1ccccc1NC(=O)c1sc2c(c1C)C(c1cccs1)CC(=O)N2 (stereo not drawn)	.	25µM*	.	.	.
CCc1nc(SCC(=O)c2cccc([N+](=O)[O-])c2)n[nH]1	50µM*	-32%	-2%	?	?
CC(=O)Nc1ccc(NC(=O)Cn2cc3c(n2)CCCCC3)cc1	18%	-13%	0%	16µM*	.
Clc1ccc2c(SCC3CO3)c3ccccc3nc2c1 (stereo not drawn)	40µM*	-24%	-12%	.	.
Cn1c2c(c(=O)[nH]c1=O)C(c1ccc(O)cc1)C1=C(N2)c2ccccc2C1=O (stereo not drawn)	-16%	?	-5%	35µM*	-22%
COc1ccccc1NS(=O)(=O)c1ccc(N/N=C(\C)C(C)C)c([N+](=O)[O-])c1	-2%	-18%	-7%	28µM*	1%
O=C(C1CCCC1)N1CC2(CCCN2Cc2cccnc2)Cc2ccccc21 (stereo not drawn)	.	3%[6.33 µM]	.	.	.
CCN(CC)c1ccc(NC(=O)c2ccc3c(c2)OCO3)cc1	-2%	?	7%	6.3µM*	-17%
Cc1nonc1NC(=O)CSc1cn[nH]n1	-3%	1%	4%	50µM*	8%
C(=N\Nc1nc2ccccc2[nH]1)/c1ccc2c(c1)OCCO2	-16%	10%	-10%	?	25µM*
O=C(O)CN1CCCCC1	-8%	?	-3%	?	-9%
CCOc1cc(N2CCOCC2)c(OCC)cc1NCC(=O)N1CCN(Cc2ccccc2)CC1	12%	-68%	-1%	.	56µM*
CCOC(=O)NC(CNC(=O)c1ccccc1)CC(C)C (stereo not drawn)	.	14%	.	.	.
CCN1CCCC1CNC(=O)c1cc2ccccc2oc1=O (stereo not drawn)	.	2%	.	.	.
COc1cc(C(C)=O)ccc1OCc1cn(CC(=O)c2ccc(O)cc2)nn1	89µM*	?	-3%	.	.
O=C(CCc1ncc(-c2ccc(F)cc2F)o1)N1CCc2ccccc21	.	2%	.	.	.
Fc1ccccc1Sc1ccccc1CNC1=NCCN1	-10%	?	-7%	7.1µM*	-12%
CCN(CC)c1ccc(-n2c(C)cc(C=O)c2C)cc1	-8%	?	-8%	45µM*	-13%
S=C1NC2=C(CCc3ccccc32)C(c2ccccc2Cl)N1 (stereo not drawn)	.	8.9µM*	.	.	.
COC(=O)c1[nH]c2ccc(C)cc2c1NC(=O)CN1CCc2cc(OC)c(OC)cc2C1	0%	-9%	-6%	50µM*	-3%
SMILES	VDR inh	12-LOX inh	GRP78 ERSR act	G9a inh	Sfp PPTase inh
O=S(=O)(Nc1nc2ccccc2nc1NC1CC1)c1ccc2c(c1)OCCO2	.	-15%	.	.	.
Cc1cc2ccccc2n1CC(=O)NC1CCC(C)CC1 (stereo not drawn)	.	-6%	.	.	.
Cc1nc(Cc2nnc(SCC(=O)N3CCN(c4ccccc4)CC3)o2)cs1	-11%	?	-4%	45µM*	.
COc1ccc(OC)c(/C=N/n2c(-c3n[nH]c4c3CCC4)n[nH]c2=S)c1	2%	?	-3%	.	-7%
Cc1ccc(C(=O)NNC(=S)NC(=O)COc2ccccc2)cc1	-7%	?	4%	1.3µM*	56µM*
CN(Cc1ccco1)c1ncncc1-c1cccc(NS(C)(=O)=O)c1	?	?	-5%	-2%[0.501 µM]	-11%
FC(F)(F)c1ccc(Cl)c(NC(=S)N/N=C/c2ccccc2C(F)(F)F)c1	-5%	19%	-3%	1%[59 µM]	5%
Oc1c(Br)cc(Br)cc1C=Nc1ccc(F)c(Cl)c1	.	4.5µM*	.	.	.
CN(O)/C=C1\C(=O)Nc2ccccc21	2%	?	-3%	50µM*	50µM*
Cc1ccc(C(=O)N[C@@H]2CN(Cc3ccncc3)C[C@H]2CN(C)C)cc1C	.	78%	.	.	.
CCS(=O)(=O)c1nc(S(=O)(=O)c2ccc(C)cc2)c(NC2CCCC2)s1	.	-6%	.	.	.
NC[C@@H]1O[C@H](C23CC4CC(CC(C4)C2)C3)Cc2c1ccc(O)c2O	-27%	?	-9%	16µM*	50µM*!
CCOc1ccc(C2/C(=C(\O)c3c(C)[nH]c(C(=O)OC)c3C)C(=O)C(=O)N2CCN(C)C)cc1 (stereo not drawn)	-18%	-14%	-4%	45µM*	-19%
O=C(Nc1nnc(SCC(=O)N2CCOCC2)s1)C1CC(=O)N(c2ccccc2)C1 (stereo not drawn)	11%	-10%	-2%	26%[59 µM]	10%
CC1NC(=O)NC1CCCCCC(=O)NCCc1ccccc1 (stereo not drawn)	-9%	-6%	-1%	?	-4%
Cc1noc(C(C)N2CCN(c3oc(-c4ccco4)nc3C#N)CC2)n1 (stereo not drawn)	.	-30%	.	.	.
CC(OC(=O)c1ccc(CCNS(C)(=O)=O)cc1)C(=O)N(C)C1CCCCC1 (stereo not drawn)	.	0%	.	.	.
Cc1ccc2nc3c(cc(C(=O)NCc4cccnc4)c(=N)n3C(C)C)c(=O)n2c1	.	.	.	40µM*	14%
CCCCCCn1nc(C(=O)OCC(=O)Nc2ccc(C)c(F)c2)c2ccccc2c1=O	.	-23%	.	.	.
COc1ccc(C(C)=O)cc1CN1CCCC1	.	-1%	.	.	.
CNC(=S)N(CCc1c(C)[nH]c2ccc(F)cc12)Cc1ccco1	3%	106%	-7%	71µM*	3%
CN(C)c1ccc(NC(=O)C(=O)C2C(=O)Nc3ccccc32)cc1 (stereo not drawn)	-28%	18%	-2%	56µM*	-11%
Cc1nc(N)sc1N=Nc1ccccc1C(F)(F)F	3%	0%	9%	40µM*	14%
Nc1cccc(C(=O)OCC(=O)Nc2cccc3c2C(=O)c2ccccc2C3=O)c1	-18%	-25%	-3%	-8%[59 µM]	-11%
O=C(CCNC(=O)c1ccc(Cl)cc1)Nc1ccc(Cl)cc1F	5%	-7%	2%	5%[59 µM]	23%
O=C(O)c1cc(O)c2c(c1)[O][Bi][O]2	-1%	.	-2%	1µM*	?
CC(/C=C/c1ccco1)=N\NC(=O)COc1ccc(C)c(C)c1	-20%	0%	-4%	40µM*	?
CCOC(=O)c1cc(-c2ccc(OC(F)F)cc2)nc2nc(SC)[nH]c(=O)c12	-11%	-4%	-2%	45µM*	4%
C/C(Cn1cnc([N+](=O)[O-])n1)=N\NC(=O)c1ccncc1	0%	4%	7%	-6%	-23%
O=C(/C=C/c1ccccc1)OC/C=C/c1ccccc1	.	-7%[176 µM]	.	.	.

Bioassay records from PubChem BioAssay.
